# The list shows a part of the results. The true hit rate is not given.
# Biological target: furin, P09958
# Experiment: furin cleavage Z-score vs untreated control; higher = more cleavage, active = 3.5 or more, inactive = 1 or less, 8 variable residues between constant flanks
# Outline: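 The cleavage Z-score was derived for purified furin acting on 8-mer peptides held on magnetic beads and fused to a cDNA oligonucleotide. Digests lasted 7.5, 15 or 30 min at 1:10 enzyme:substrate in 50 mM HEPES pH 7.5 with CaCl2 and NaCl. Sequencing counts of released DNA, log-transformed against furin-free reactions, were lowess-adjusted and scaled by median absolute deviation.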
# Sequence of furin, P09958 (P09958 whole entry): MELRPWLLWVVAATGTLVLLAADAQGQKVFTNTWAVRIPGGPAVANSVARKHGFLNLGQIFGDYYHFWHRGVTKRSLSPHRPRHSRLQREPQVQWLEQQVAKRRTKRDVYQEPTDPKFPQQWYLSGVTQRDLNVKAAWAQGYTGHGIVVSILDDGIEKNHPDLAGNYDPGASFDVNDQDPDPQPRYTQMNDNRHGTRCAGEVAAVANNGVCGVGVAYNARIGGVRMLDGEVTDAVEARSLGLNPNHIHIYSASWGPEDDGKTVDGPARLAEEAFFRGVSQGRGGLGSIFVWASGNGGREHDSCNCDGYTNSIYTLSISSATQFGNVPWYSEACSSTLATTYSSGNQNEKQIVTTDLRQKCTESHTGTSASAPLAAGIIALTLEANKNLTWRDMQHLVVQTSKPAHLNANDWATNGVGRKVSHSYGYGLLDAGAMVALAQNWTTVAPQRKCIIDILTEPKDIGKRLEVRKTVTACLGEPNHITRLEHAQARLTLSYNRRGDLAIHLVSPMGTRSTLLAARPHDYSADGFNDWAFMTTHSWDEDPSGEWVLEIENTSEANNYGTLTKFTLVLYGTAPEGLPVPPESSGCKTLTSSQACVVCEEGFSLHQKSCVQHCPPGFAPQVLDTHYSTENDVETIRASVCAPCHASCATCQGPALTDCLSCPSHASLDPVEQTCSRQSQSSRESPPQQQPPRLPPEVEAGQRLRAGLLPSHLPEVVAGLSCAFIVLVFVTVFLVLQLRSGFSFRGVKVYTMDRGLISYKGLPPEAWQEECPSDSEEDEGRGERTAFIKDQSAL
Sequence,furin cleavage Z-score (7.5 min),furin cleavage Z-score (15 min),furin cleavage Z-score (30 min)
CAVPCCSMSYAGNASASA [HC2019],-0.257 (inactive),0.638 (inactive),1.91
CAEQTTPCSGAGNASASA [HC1982],-1.3 (inactive),-0.293 (inactive),0.257 (inactive)
CASPLLLTTTAGNASASA [HC492],-0.516 (inactive),-0.474 (inactive),-1.67 (inactive)
CAESVVCCSMAGNASASA [HC2137],-0.35 (inactive),-0.242 (inactive),-0.275 (inactive)
CAEEEVPCHRAGNASASA [HC2452],-0.0801 (inactive),-0.749 (inactive),-0.159 (inactive)
CADAVILLMCAGNASASA [HC596],-0.491 (inactive),1.35,0.744 (inactive)
CAREKRSEYSAGNASASA [FS-1852],3.09,3.81 (active),3.2
CAREKRLLYSAGNASASA [FS-3218],-0.25 (inactive),0.302 (inactive),-0.105 (inactive)
CARGPRGKGKAGNASASA [FS-1893],-0.459 (inactive),-0.333 (inactive),-2.1 (inactive)
CALLCRHKRKAGNASASA [FS-1359],7.93 (active),9.24 (active),8.25 (active)
CAIEFRHKRKAGNASASA [FS-1535],-1.35 (inactive),1.39,3.89 (active)
CATIMAKNEVAGNASASA [HC1439],1.57,1.43,0.513 (inactive)
CAKFHRNRRVAGNASASA [FS-38],1.89,4.04 (active),2.3
CAMGGNITRVAGNASASA [HC1279],-0.69 (inactive),2.32,0.434 (inactive)
CAYGGRNRRVAGNASASA [FS-151],2,3.67 (active),4.5 (active)
CAEVVASTWVAGNASASA [HC121],1.23,1.63,-0.233 (inactive)
CAVPCVREGNAGNASASA [HC274],-0.737 (inactive),-0.519 (inactive),-1.84 (inactive)
CARLPRDCTRAGNASASA [FS-1742],5.34 (active),4.96 (active),5.25 (active)
CARLPRATGNAGNASASA [FS-2571],5 (active),5.67 (active),4.58 (active)
CAGVNYATGNAGNASASA [HC241],1.48,0.396 (inactive),-0.36 (inactive)
CAWREVPCHRAGNASASA [HC2428],0.368 (inactive),0.114 (inactive),0.301 (inactive)
CARLARTCGRAGNASASA [FS-2985],-1.25 (inactive),0.197 (inactive),-0.432 (inactive)
CARLRRMNGNAGNASASA [FS-2994],-0.28 (inactive),-1.18 (inactive),-0.557 (inactive)

Sequence,furin cleavage Z-score (7.5 min),furin cleavage Z-score (15 min),furin cleavage Z-score (30 min)
CAVVCCCMSYAGNASASA [HC114],-0.592 (inactive),-1.78 (inactive),-0.879 (inactive)
CAENLPYLVAAGNASASA [HC951],0.645 (inactive),-0.626 (inactive),-0.719 (inactive)
CARKRRGYSEAGNASASA [FS-2566],2.94,5.38 (active),4.72 (active)
CARKRRMQEEAGNASASA [FS-2349],1.31,4.08 (active),2.78
CARKNRSRIPAGNASASA [FS-1732],0.169 (inactive),-0.807 (inactive),1.17
CARKRRAAIPAGNASASA [FS-2970],8.75 (active),10.1 (active),9.65 (active)
CARKRKKKEEAGNASASA [FS-2697],0.247 (inactive),-0.542 (inactive),0.0983 (inactive)
CARKRRHHKEAGNASASA [FS-2699],2.57,3.84 (active),4.3 (active)
CAITTGSPITAGNASASA [HC803],-2.76 (inactive),0.166 (inactive),-2.04 (inactive)
CAHGVRVLEDAGNASASA [HC237],-1.85 (inactive),0.0719 (inactive),-1.67 (inactive)
CATLPCSGSWAGNASASA [HC1845],-0.596 (inactive),-0.261 (inactive),-1.28 (inactive)
CAAFASRGNHAGNASASA [HC1121],-0.112 (inactive),-1.64 (inactive),-2.06 (inactive)
CARKRRHAKPAGNASASA [FS-1906],10.5 (active),11.1 (active),8.48 (active)
CARGNHVSPTAGNASASA [HC1123],1.1,1.54,0.545 (inactive)
CAEVPCHRPKAGNASASA [HC2414],-1.63 (inactive),0.536 (inactive),-0.415 (inactive)
CAVVCCSMQYAGNASASA [HC2082],1.92,0.703 (inactive),0.648 (inactive)
CAGGAYDIIIAGNASASA [HC814],-2.09 (inactive),-0.697 (inactive),-1.96 (inactive)
CAPAPPRRRAAGNASASA [FS-1041],-0.128 (inactive),0.595 (inactive),-0.381 (inactive)
CAHHQRRRRAAGNASASA [FS-907],7.96 (active),6.66 (active),6.29 (active)
CAGERRRRRAAGNASASA [FS-996],8.97 (active),8.15 (active),6.93 (active)
CAGAGAGAGAAGNASASA [NE4],-0.934 (inactive),-0.739 (inactive),-0.847 (inactive)
CAGAQRRRRAAGNASASA [FS-1524],6.18 (active),4.18 (active),4.18 (active)
CAGERGFFYTAGNASASA [EK5],-1.92 (inactive),-1.21 (inactive),-0.932 (inactive)

# Reference: the supplement of paper PMC3545927
